48 compounds from PubChem BioAssay AID1986 (Sanford-Burnham Center for Chemical Genomics, 2009) can be followed below.

A short description of this experiment: cell-free HIV fusion peptide-binding blockers – biochemical, uHTS, fluorescence dequenching, primary screen (AID 1986). The note with it: 30 min, at 20 µM, stronger effect = higher value.

Each structure is given as a SMILES string. Where “and” joins values, the source holds several entries; their conditions need not be identical. Equal entries are not always repeated. Hit rate of the full screen: of about 290,000 compounds, about 890 (0.31%) were called active. Rule as the data show it: active = inhibition mostly above about 52% (no sharp cut-off); inactive = mostly below about 76%. The full list was thinned out, with actives kept by preference. More than one record can exist for a structure, and the calls need not agree.

As to `N#CC1=C(N)SC(N)=C(C#N)C1c1ccc(C(F)(F)F)cc1`, the inhibition was 18.6% (inactive). Under `Oc1ccc(Cl)cc1N=Nc1ccccc1` stands -2.6% (inactive). Under `COc1ccc(OC)c(/C=C2\SC(=S)N(Cc3cccnc3)C2=O)c1` stands 36.3% (inactive); under `CCCCC(=O)Nc1nn(C)c2nc3c(C)cccc3cc12`, 0.6% (inactive); under `O=C(NC(Cc1ccccc1)C(=O)O)/C(=C\c1ccc(F)cc1)NC(=O)c1ccccc1` (stereo not drawn), 12.8% (inactive). For the compound `COc1ccc(NC(=O)CSc2nnc(C)c3ccccc23)cc1`, the inhibition was 0.4% (inactive). `CCOC(=O)N1CCc2c(sc3ncn(C)c(=O)c23)C1`: the inhibition is -2.6% (inactive). On to `O=C(CN1C(=O)/C(=C/c2ccco2)SC1=S)Nc1ccc(C(=O)O)c(O)c1`, for which the inhibition is 76.4% (active). As to `O=C(N/N=C/c1ccc([N+](=O)[O-])o1)c1cn(-c2ccccc2)nc1-c1ccc(Cl)cc1`, the inhibition was 64% (active). Under `O=C(NCCN1C(=O)S/C(=C\c2ccc(OC(F)F)cc2)C1=O)[C@@H]1CCCN1C(=O)c1cccs1` stands 0.1% (inactive); under `CC(/C=C1\SC(=S)N(NS(=O)(=O)c2ccccc2)C1=O)=C\c1ccccc1`, 40.6% (inactive).

For `COC(=O)c1sc2ccccc2c1NC(=O)c1ccc(S(=O)(=O)N2CC(C)CC(C)C2)cc1` (stereo not drawn), the inhibition is -1.5% (inactive). In the case of `COc1cccc2c1C(=O)C=C(C)C2=O` it was 2.7% (inactive). As for `COc1ccccc1/C=C1\SC(=S)N(C(C(=O)O)c2ccccc2)C1=O` (stereo not drawn), the inhibition is 30.1% (inactive).

As for `CCN1CCc2c(sc(NC(=O)C3COc4ccccc4O3)c2C(N)=O)C1` (stereo not drawn), the inhibition was -0.3% (inactive). As for `O=C(CN1C(=O)/C(=C\c2ccco2)SC1=S)Nc1ccc(O)cc1C(=O)O`, the inhibition is 75.1% (active). Under `N#Cc1c(N)sc2c1CCCCCC2` stands -2% (inactive). On to `COc1ccc(C(=O)NCc2nnc(SCC(=O)Nc3ccccc3F)o2)cc1`, for which the inhibition is -1.8% (inactive). Regarding `Oc1ccc(Br)cc1/C=N/n1c(-c2ccccc2)n[nH]c1=S`, the inhibition was 6% (inactive). `CCN(CC)C(=O)CSc1nc(O)c(Cc2ccc(OC)cc2)c(=O)[nH]1`: the inhibition is 0.3% (inactive). Under `Cc1nc(SCc2ccccc2)[nH]c(=O)c1CC(=O)OCC(C)C` stands 0.8% (inactive); under `Cc1ccc(NC(=O)CN2C(=O)S/C(=C\c3ccc(-c4cccc(C(=O)O)c4C)o3)C2=O)cc1`, 63.2% (active); under `COc1cccc(/C=c2\sc3nc(-c4cccs4)nn3c2=O)c1OC`, 2.8% (inactive). Turning to `CC(=O)Oc1ccc(/C=N/NC2=NS(=O)(=O)c3ccccc32)cc1`, the inhibition is 0.3% (inactive). As for `O=C(O)CN1C(=O)/C(=C/c2ccc(N3CCCCC3)o2)SC1=S`, the inhibition was 7.4% (inactive). In the case of `Cc1ccc(-n2cccc2/C=C2\C(=N)N3N=C(C(C)C)SC3=NC2=O)cc1` it was 49.5% (inactive); in that of `N/C(=N\OC(=O)COc1ccc(Cl)cc1Cl)c1cccnc1`, 1.4% (inactive); in that of `Cc1[nH]c2ccccc2c1C(=O)C(=O)NCCc1c[nH]c2ccccc12`, 0.7% (inactive).

With `COc1cc(C2CC(=O)N(CC(=O)NCC3CCCO3)c3ccccc3S2)cc(OC)c1OC` (stereo not drawn), the inhibition was 0.6% (inactive). Under `NC(=O)c1sc2nnc(-c3ccccc3)c(-c3ccccc3)c2c1N` stands 1.6% (inactive); under `COc1ccc(-n2ncc(C(=O)NC3CC3)c2C2CCN(C(=O)OC(C)(C)C)CC2)cc1`, 1.2% (inactive). Under `COc1cc(NC(=O)c2cnn3c(C(F)F)cc(C4CC4)nc23)c(OC)cc1Cl` stands -0.3% (inactive). In the case of `COc1ccccc1NS(=O)(=O)c1ccc(N/N=C/c2c(C)nn(-c3ccccc3)c2N2CCCC2)c([N+](=O)[O-])c1` it was -5.2% (inactive).

With `Cc1cc(NC(=O)OC2CCCCC2)ccc1[N+](=O)[O-]`, the inhibition is -1.3% (inactive). In the case of `O=C1CCN(Cc2ccccc2)CCN1[C@H](CO)c1ccccc1` it was 1.5% (inactive); in that of `CS(=O)(=O)C1=NN2C(=N)/C(=C\c3ccc(OCCOc4ccccc4)cc3)C(=O)N=C2S1`, 80.6% (active). Under `Cc1c2cc(O)c(=O)cc-2oc2cc(O)c(O)cc12` stands 150% (inactive) and 61.1% (active); under `Cc1nc(NC(=O)/C=C/c2ccccc2)sc1C(=O)N1CCCCC1`, -0.3% (inactive). Under `Cc1ccc(CSc2nc3ccccc3c(=O)n2CCCC(=O)NCc2ccco2)cc1` stands -1.1% (inactive).

On to `CSc1nc2ccccc2n1CC(=O)Nc1ccc(C)c(C)c1`, for which the inhibition is 0.9% (inactive). In the case of `Oc1c(Br)cc(/C=N/n2c(-c3ccccc3)n[nH]c2=S)c(Br)c1O`, the inhibition was 63.4% (active). As for `C#CCSc1nc(-c2ccccc2)cc(C(F)(F)F)c1C#N`, the inhibition was -0.2% (inactive). With `COc1cccc(/C=C2\SC(=S)N(C(Cc3ccccc3)C(=O)O)C2=O)c1` (stereo not drawn), the inhibition was 30.7% (inactive). Under `CCN1C(=O)/C(=C/c2ccc(N3CCCC3)cc2)NC1=S` stands 149% (inactive); under `CCOc1ccc(C(Nc2cccnc2)c2cc(Cl)c3cccnc3c2O)cc1` (stereo not drawn), 17.1% (inactive); under `COc1ccc2nc3cc(Cl)ccc3c(C#N)c2c1`, 3.4% (inactive).

Turning to `CCOCCCNC(=O)c1cc2c(=O)n3cccc(C)c3nc2s1`, the inhibition is -1.3% (inactive). In the case of `COc1cc(/C=N/N=C2/NC(=O)C(CC(=O)O)S2)ccc1OCc1ccc(Cl)cc1` (stereo not drawn) it was 51.8% (active).
